Test results taken from the supplement of paper PMC13380429.

Tests used:
[1] = test system: Vero E6 infected with SARS-CoV-2; test: morphology score (similarity to uninfected cells); higher = more like uninfected cells; settings: 24 h
[2] = test system: Vero E6 infected with SARS-CoV-2; test: SARS-CoV-2 infection rate relative to infected DMSO; higher = more infection, active = 60 or less; settings: 24 h

Compound	morphology score [1]	SARS-CoV-2 infection rate [2]
C[N@+]1(CC2CC2)CC[C@]23c4c5ccc(O)c4O[C@H]2C(=O)CC[C@@]3(O)[C@H]1C5 [methylnaltrexone] (10 µM)	-0.0178	118% (inactive)
CNCc1ccc(-c2[nH]c3cc(F)cc4c3c2CCNC4=O)cc1 [rucaparib] (10 µM)	0.234	83% (inactive)
O=S1(=O)N[C@H]2CCCN2c2ccccc21 (10 µM)	0.0127	104% (inactive)
NC(=O)N1C(=O)/C(=C(\O)c2cccs2)c2cc(Cl)ccc21 [tenidap] (10 µM)	0.0356	91% (inactive)
Cc1[nH]c2ccc(F)cc2c1-c1nc2c3cccnc3c3ncccc3c2[nH]1 (10 µM)	0.21	102% (inactive)
CN(C)CCCN1c2ccccc2Sc2ccc(C(F)(F)F)cc21 [triflupromazine] (10 µM)	0.465	56% (active)
Nc1ncnc2c1c(-c1ccc(Oc3ccccc3)cc1)nn2C1CCCC1 (10 µM)	-0.00746	122% (inactive)
O=C(O)CNC(=O)C1C(=O)N(C2CCCCC2)C(=O)N(C2CCCCC2)C1=O [daprodustat] (10 µM)	0.206	81.5% (inactive)
C[C@H](O)[C@H](O)[C@H]1CNc2nc(N)[nH]c(=O)c2N1 [sapropterin] (10 µM)	-0.0335	95.5% (inactive)
CN1C(=O)CN=C(c2ccccc2)c2cc(Cl)ccc21 [diazepam] (10 µM)	0.0883	108% (inactive)
CC(Cc1ccc(O)cc1)NCC(O)c1cc(O)cc(O)c1 (configuration not stated) [fenoterol] (10 µM)	-0.0121	106% (inactive)
CCN[C@@H](C)Cc1cccc(C(F)(F)F)c1 [dexfenfluramine] (10 µM)	-0.224	112% (inactive)
CCS(=O)(=O)N1CCC([C@@H](C)n2c(C)c(C(=O)NCc3c(OC)cc(C)[nH]c3=O)c3ccccc32)CC1 (10 µM)	-0.000259	102% (inactive)
CCCCCCCCc1ccc(CCC(N)(CO)CO)cc1 [fingolimod] (10 µM)	0.717	26.5% (active)
CCOC(=O)[C@H](CCc1ccccc1)N[C@@H](C)C(=O)N1Cc2ccccc2C[C@H]1C(=O)O [quinapril] (10 µM)	-0.145	109% (inactive)
Cc1cc(Nc2cc(CN3CCOCC3)c3nc(C)c(Cc4ccc(Cl)cc4F)n3n2)n[nH]1 (0.833333 µM)	-0.0116	107% (inactive)
Cn1cc(C(=O)OCC2CCN(CCNS(C)(=O)=O)CC2)c2ccccc21 (10 µM)	0.228	96% (inactive)
CCc1cc(-c2[nH]nc(C)c2-c2ccc3c(c2)OCCO3)c(O)cc1O (0.833333 µM)	0.075	114% (inactive)
O=C(c1ccc(Nc2nccc(-c3cc4ccccc4s3)n2)cc1)N1CCC(N2CCCC2)CC1 (0.833333 µM)	0.629	56% (active)

Compound	morphology score [1]	SARS-CoV-2 infection rate [2]
CC(=O)O[C@@H]1CC[C@@]2(C)[C@@H](CC[C@]3(C)[C@@H]2C(=O)C=C2[C@@H]4[C@@H](C)[C@H](C)CC[C@]4(C)CC[C@]23C)[C@@]1(C)C(=O)O [acetyl-11-keto-beta-boswellic-acid] (10 µM)	0.104	105% (inactive)
NCCC(Oc1ccc(C(F)(F)F)cc1)c1ccccc1 (configuration not stated) [norfluoxetine] (10 µM)	0.568	59% (active)
CN(C)N(C)C(=O)[C@@]1(Cc2ccccc2)CCCN(C(=O)[C@@H](Cc2c[nH]c3ccccc23)NC(=O)C(C)(C)N)C1 [anamorelin] (10 µM)	0.0474	98.5% (inactive)
COCCNC(=O)Cn1cnc([N+](=O)[O-])n1 [sanazole] (10 µM)	0.122	93% (inactive)
CC(C)(C)NC(=O)N[C@H](C(=O)N1C[C@H]2[C@@H]([C@H]1C(=O)NC(CC1CCC1)C(=O)C(N)=O)C2(C)C)C(C)(C)C (some centres not stated) [Boceprevir] (10 µM)	0.133	100% (inactive)
CN(C)c1ccc2c(c1)Sc1cc(N(C)C)ccc1N2 [leucomethylene-blue] (0.833333 µM)	0.0825	114% (inactive)
CC(=O)OCC1=C(C(=O)O)N2C(=O)[C@@H](NC(=O)CCCC(N)C(=O)O)C2SC1 (some centres not stated) [cephalosporin-c-zn] (10 µM)	0.00489	97% (inactive)
C[C@H]1C[C@@H]2[C@H]([C@@H](O)C[C@@]3(C)[C@H]2CC[C@]3(O)C(=O)CO)[C@@]2(C)C=CC(=O)C=C12 [methylprednisolone] (10 µM)	-0.0624	108% (inactive)
COc1ccc2c(C)nc(Nc3nc(C)c(C)c(O)n3)nc2c1 [madrasin] (10 µM)	0.0439	107% (inactive)
CN(C)CCn1cc(S(=O)(=O)c2cccc(F)c2)c2cccnc21 (10 µM)	-0.0241	109% (inactive)
C#C[C@]1(O)CC[C@H]2[C@@H]3CCC4=CC(=O)CC[C@@H]4[C@H]3C(=C)C[C@@]21CC [etonogestrel] (10 µM)	0.249	90.5% (inactive)
CCOC(=O)[C@H](CCc1ccccc1)N[C@@H](C)C(=O)N1C(=O)N(C)C[C@H]1C(=O)O [imidapril] (10 µM)	-0.0373	117% (inactive)
COCCc1ccc(OCC(O)CNC(C)C)cc1 (configuration not stated) [metoprolol] (10 µM)	0.0844	101% (inactive)
CC(C)NC[C@@H](O)COc1ccc(CC(N)=O)cc1 (racemic) [atenolol-(+/-)] (10 µM)	0.0556	108% (inactive)
O=C(NC1(c2ccccc2)CC1)c1c(CN2CCC(N3CCCCC3)CC2)c(-c2cccc(C(F)(F)F)c2)nc2cc(Br)ccc12 (0.833333 µM)	-0.235	112% (inactive)
O=C(Oc1cccc2cccnc12)c1ccccc1 [benzoxiquine] (10 µM)	0.116	97% (inactive)
CCN[C@H]1CN(CCCOC)S(=O)(=O)c2sc(S(N)(=O)=O)cc21 [brinzolamide] (10 µM)	0.267	69% (inactive)
Oc1c(Cl)cc(Cl)c2cccnc12 [chloroxine] (10 µM)	-0.0551	98.5% (inactive)
NC[C@@H]1CC[C@@H](N)[C@@H](O[C@H]2[C@H](O)[C@@H](O[C@H]3O[C@H](CO)[C@@H](O)[C@H](N)[C@H]3O)[C@H](N)C[C@@H]2N)O1 [dibekacin] (10 µM)	0.0218	103% (inactive)

Compound	morphology score [1]	SARS-CoV-2 infection rate [2]
CC(C)C1=C2[C@H]3CC[C@@H]4[C@@]5(C)CC[C@H](OC(=O)CC(C)(C)C(=O)O)C(C)(C)[C@@H]5CC[C@@]4(C)[C@]3(C)CC[C@@]2([C@@H](O)CN(CCN(C)C)Cc2ccc(Cl)cc2)CC1=O (10 µM)	0.203	96% (inactive)
COCCOc1ccc2c(c1)ncn2-c1ccc2cccc(N3CCC(N)CC3)c2n1 (0.833333 µM)	-0.0191	106% (inactive)
O=C(Cn1ccnc1[N+](=O)[O-])NCc1ccccc1 [benznidazole] (10 µM)	0.0566	112% (inactive)
CCC(O)(CC(N)=O)c1ccccc1 (configuration not stated) [3-hydroxy-3-phenylpentanamide] (10 µM)	0.0251	112% (inactive)
Cc1ccc(O)c(N=Nc2ccccc2)n1 (10 µM)	0.26	81% (inactive)
Cc1ccc2c(c1)C1(CCN(CCc3nc(-c4ccccc4)oc3C)CC1)OC(=O)N2 (0.833333 µM)	0.0199	104% (inactive)
NS(=O)(=O)c1ccc(NC(=O)Nc2ccc(F)cc2)cc1 (10 µM)	0.0694	108% (inactive)
CS(=O)(=O)CCNCc1ccc(-c2ccc3ncnc(Nc4ccc(OCc5cccc(F)c5)c(Cl)c4)c3c2)o1 [lapatinib] (10 µM)	-0.279	111% (inactive)
COC(=O)C(Cc1ccc(OCCn2c(=O)sc3cc(C(=O)c4ccccc4)ccc32)cc1)C(=O)OC (10 µM)	0.318	88.5% (inactive)
O=C1c2c(O)cccc2C([C@@H]2O[C@H](CO)[C@@H](O)[C@H](O)[C@H]2O)c2cc(CO)cc(O)c21 (some centres not stated) [aloin] (10 µM)	-0.243	116% (inactive)
O=NN(CCCl)C(=O)NC1CCCCC1 [lomustine] (10 µM)	-0.0183	108% (inactive)
CN(C)c1ccc(/C=C2\CCCN=C2c2cccnc2)cc1 [DMAB-anabaseine] (10 µM)	0.121	96.5% (inactive)
CC1(C)O[C@@H]2C[C@H]3[C@@H]4CCC5=CC(=O)C=C[C@]5(C)[C@@]4(F)[C@@H](O)C[C@]3(C)[C@]2(C(=O)CO)O1 (10 µM)	0.0142	109% (inactive)
CCCCCCCCCCCCCCCC=O [1-hexadecanal] (10 µM)	0.185	100% (inactive)
Cn1c(COc2ccc(CC3SC(=O)NC3=O)cc2)nc2ccccc2c1=O (configuration not stated) [balaglitazone] (10 µM)	-0.114	111% (inactive)
CC(=O)O[C@H]1CC[C@@]2(C)C(=CC[C@@H]3[C@@H]2CC[C@]2(C)C(c4cccnc4)=CC[C@@H]32)C1 [abiraterone-acetate] (10 µM)	-0.0503	112% (inactive)
C=CCC1(CC(C)C)C(=O)NC(=O)NC1=O [butalbital] (10 µM)	-0.0632	117% (inactive)
Cc1c(N)nc([C@H](CC(N)=O)NC[C@H](N)C(N)=O)nc1C(=O)N[C@H](C(=O)N[C@H](C)[C@@H](O)[C@H](C)C(=O)N[C@H](C(=O)NCCc1nc(-c2nc(C(=O)NCCCNCCCCN)cs2)cs1)[C@@H](C)O)[C@@H](O[C@@H]1O[C@@H](CO)[C@@H](O)[C@H](O)[C@@H]1O[C@@H]1O[C@H](CO)[C@@H](O)[C@H](OC(N)=O)[C@@H]1O)c1cnc[nH]1 [bleomycetin] (0.833333 µM)	0.128	111% (inactive)
